Positions count from the first letter of the chain named.
Legend:
Assay in all cases: HT-SELEX; high values mean tight binding
Conditions in all cases: protein: recombinant; vector His6-GST; dsDNA, one strand shown
SALL4 ZFC4 WT (HT-SELEX) = target: T1, SALL4 ZFC4 WT (HT-SELEX) (Mus musculus, UniProt Q8BX22 870-940)
T1 sequence: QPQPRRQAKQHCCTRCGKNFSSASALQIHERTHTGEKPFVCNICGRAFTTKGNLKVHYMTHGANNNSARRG
Procedure, shortened: (§1)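 Binding signal is defined as the fold change of each canonical k-mer's read fraction versus the initial random library. Selections used 1 µg of purified recombinant mouse SALL4 zinc finger cluster 4 (residues 870–940) with library DNA (1.5 µg first cycle, 200 ng later) in 100 µl of 10 mM Tris–HCl pH 7.5, 50 mM NaCl, poly(dI-dC) and DTT, for 10 min at room temperature, followed by Ni2+ bead capture, washing and PCR. Up to 6 such cycles were run in triplicate before MiSeq sequencing and 6-mer scanning.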

[1] = target: T2, SALL4 ZFC4 R900W (HT-SELEX) (Mus musculus, UniProt Q8BX22 870-940, R900W)
T2 sequence: T1 sequence with R31W
Procedure, shortened: as §1

[2] = target: T3, SALL4 ZFC4 G921D (HT-SELEX) (Mus musculus, UniProt Q8BX22 870-940, G921D)
T3 sequence: T1 sequence with G52D
Procedure, shortened: as §1

Row | Sequence | binding signal (SALL4 ZFC4 WT (HT-SELEX)) [fold-change vs cycle 0] | binding signal [1] [fold-change vs cycle 0] | binding signal [2] [fold-change vs cycle 0]
1 | CTAAAA | 1.62 ± 0.0677 | 1.63 ± 0.131 | 1.51 ± 0.106
2 | ATCTCG | 0.777 ± 0.0506 | 0.837 ± 0.0514 | 0.933 ± 0.0422
3 | CGACTA | 0.59 ± 0.0236 | 0.656 ± 0.0311 | 0.777 ± 0.0234
4 | CAGAAA | 1.12 ± 0.0595 | 1.18 ± 0.0406 | 1.15 ± 0.0688
5 | CTAAAC | 1.16 ± 0.0729 | 1.33 ± 0.0737 | 1.27 ± 0.0849
6 | GAAGGA | 0.959 ± 0.0373 | 1.11 ± 0.0789 | 1.08 ± 0.0796
7 | ACATGC | 0.613 ± 0.0259 | 0.7108 ± 0.0052 | 0.774 ± 0.017
8 | CTAGTA | 1.34 ± 0.0412 | 1.54 ± 0.0865 | 1.39 ± 0.135
9 | GCAATA | 1.12 ± 0.0362 | 1.04 ± 0.028 | 1.11 ± 0.028
10 | ATAACC | 1.63 ± 0.137 | 1.47 ± 0.11 | 1.38 ± 0.107
11 | CGCTAA | 0.488 ± 0.0307 | 0.562 ± 0.0185 | 0.667 ± 0.039
12 | GTTAAC | 1.39 ± 0.126 | 1.53 ± 0.0957 | 1.38 ± 0.101
13 | CTATCC | 0.843 ± 0.0485 | 0.98 ± 0.0213 | 0.977 ± 0.0393
14 | AAACCC | 0.691 ± 0.0592 | 0.77 ± 0.0294 | 0.845 ± 0.0633
15 | CTGAAG | 0.866 ± 0.0297 | 1.01 ± 0.0356 | 1.03 ± 0.0122
16 | AACATG | 1.25 ± 0.0212 | 1.38 ± 0.0255 | 1.32 ± 0.0877
17 | CGGTGA | 0.364 ± 0.0107 | 0.421 ± 0.0161 | 0.548 ± 0.0673
18 | CGATCC | 0.359 ± 0.0529 | 0.43 ± 0.0262 | 0.584 ± 0.0363
19 | TGGGAA | 0.795 ± 0.0577 | 0.859 ± 0.0429 | 0.877 ± 0.0259
20 | CCTGAG | 0.502 ± 0.0217 | 0.614 ± 0.0126 | 0.691 ± 0.0156

Row | Sequence | binding signal (SALL4 ZFC4 WT (HT-SELEX)) [fold-change vs cycle 0] | binding signal [1] [fold-change vs cycle 0] | binding signal [2] [fold-change vs cycle 0]
21 | CATCGG | 0.364 ± 0.0112 | 0.442 ± 0.0135 | 0.568 ± 0.0586
22 | GTAGCA | 0.6472 ± 0.00166 | 0.74 ± 0.0284 | 0.817 ± 0.0421
23 | CTTGAC | 0.777 ± 0.0347 | 0.934 ± 0.0128 | 0.981 ± 0.0363
24 | CAGGTA | 0.825 ± 0.0117 | 0.927 ± 0.0176 | 0.973 ± 0.0448
25 | CTCCCC | 0.313 ± 0.0129 | 0.36 ± 0.0359 | 0.456 ± 0.0544
26 | CCTCAG | 0.494 ± 0.0292 | 0.591 ± 0.0293 | 0.666 ± 0.0425
27 | TTCGAA | 1.05 ± 0.0775 | 1.14 ± 0.0752 | 1.15 ± 0.0514
28 | ATAGGA | 1.48 ± 0.0224 | 1.56 ± 0.056 | 1.45 ± 0.0712
29 | GAGTAC | 0.903 ± 0.0224 | 0.992 ± 0.045 | 1.04 ± 0.0172
30 | AAACGG | 0.53 ± 0.0454 | 0.652 ± 0.023 | 0.713 ± 0.0232
31 | TACGAA | 1.17 ± 0.0583 | 1.27 ± 0.067 | 1.22 ± 0.0855
32 | AACTCC | 0.917 ± 0.0119 | 1.02 ± 0.0156 | 1.06 ± 0.0177
33 | AATAAG | 2.35 ± 0.133 | 2.15 ± 0.175 | 1.86 ± 0.227
34 | AACCAG | 0.772 ± 0.0439 | 0.91 ± 0.0252 | 0.941 ± 0.0329
35 | CGTCAC | 0.375 ± 0.0256 | 0.436 ± 0.013 | 0.545 ± 0.0521
36 | CAGTGA | 0.806 ± 0.0191 | 0.934 ± 0.023 | 0.957 ± 0.0322
37 | CTTGAA | 1.25 ± 0.0309 | 1.42 ± 0.0651 | 1.32 ± 0.0914
38 | CGTTCC | 0.389 ± 0.0208 | 0.468 ± 0.0134 | 0.546 ± 0.0299
39 | CATGGA | 0.865 ± 0.0271 | 0.95 ± 0.0312 | 0.985 ± 0.0405
40 | ACTTCC | 0.854 ± 0.0494 | 1.02 ± 0.0553 | 1.03 ± 0.0487

Row | Sequence | binding signal (SALL4 ZFC4 WT (HT-SELEX)) [fold-change vs cycle 0] | binding signal [1] [fold-change vs cycle 0] | binding signal [2] [fold-change vs cycle 0]
41 | AATCCC | 0.882 ± 0.0212 | 0.932 ± 0.0228 | 0.963 ± 0.0176
42 | ATTTCA | 2.56 ± 0.117 | 1.87 ± 0.0758 | 1.7 ± 0.117
43 | GAAAGC | 0.586 ± 0.0266 | 0.698 ± 0.0129 | 0.775 ± 0.0469
44 | TACATA | 2.44 ± 0.175 | 2.02 ± 0.121 | 1.78 ± 0.178
45 | CCCTAC | 0.441 ± 0.0346 | 0.512 ± 0.0309 | 0.603 ± 0.047
46 | TAGTGA | 1.4 ± 0.0384 | 1.53 ± 0.027 | 1.43 ± 0.107
47 | AGAGCA | 0.756 ± 0.0413 | 0.893 ± 0.0729 | 0.98 ± 0.0193
48 | GTTTCA | 1.26 ± 0.0534 | 1.32 ± 0.0266 | 1.31 ± 0.0949
49 | AGACTG | 0.764 ± 0.0533 | 0.926 ± 0.0316 | 0.92 ± 0.0254
50 | GAGAAC | 0.84 ± 0.00885 | 1 ± 0.0376 | 1.04 ± 0.00942
51 | CGTGAC | 0.379 ± 0.0323 | 0.463 ± 0.0197 | 0.556 ± 0.043
52 | AAAGTA | 1.92 ± 0.0856 | 1.98 ± 0.162 | 1.73 ± 0.169
53 | ATGGAC | 0.777 ± 0.0185 | 0.861 ± 0.0318 | 0.938 ± 0.0184
54 | CACAGA | 0.669 ± 0.0131 | 0.784 ± 0.0217 | 0.8476 ± 0.00739
55 | AACCGA | 0.657 ± 0.0177 | 0.7295 ± 0.00455 | 0.812 ± 0.0455
56 | ACGGAG | 0.414 ± 0.0316 | 0.522 ± 0.0321 | 0.609 ± 0.0699
57 | AAAGCC | 0.465 ± 0.0355 | 0.543 ± 0.0413 | 0.65 ± 0.0602
58 | CAGGGA | 0.492 ± 0.0092 | 0.57 ± 0.0327 | 0.629 ± 0.0495
59 | ACAAAA | 1.6 ± 0.0623 | 1.61 ± 0.0945 | 1.5 ± 0.125
60 | CTTCAC | 0.856 ± 0.0564 | 1.04 ± 0.0731 | 1.03 ± 0.0678
